Screening data (PubChem)
Hits are enriched below; roughly 8.1% of the tested compounds scored in any of these assays.
ELG1 repair inh: qHTS screen for small molecules that inhibit ELG1-dependent DNA repair in human embryonic kidney (HEK293T) cells expressing luciferase-tagged ELG1; AID 504467, 2011; Potency, µM (highest dose often 46.1 µM), usual class: inhibitors; HEK293T ELG1-luciferase reporter, luminescence, 16 h; DNA damage induced by 5-fluorouridine; 2.3% of 330,000 active; further: nearly all actives have a fitted effect of over 55% in size
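Overnight (16 hr) co-exposure of 2,000 cells/well to 5-fluorouridine and compound at 37 °C preceded detection. Luciferase was quantified via ONE-Glo luminescence; loss of signal denotes inhibition.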
MCF10A rereplic: A quantitative high throughput screen for small molecules that induce DNA re-replication in MCF 10a normal breast cells; MCF 10A DNA re-replication, Hoechst nuclear intensity, 48 h; Potency, µM (doses to about 46.1 µM), hits mostly activators; 2.9% of 350,000 active; further: nearly all actives have a fitted effect of over 50% in size
KB-V1 MDR tox: qHTS assay for MDR1-selective chemotherapeutics: Primary screen using the drug-selected MDR subline cells KB-V1. KB-V1 MDR cells viability, CellTiter-Glo, 72 h. Potency, µM (top dose mostly 46.1 µM), actives largely listed as cytotoxic. 3.4% of 400,000 active. AID 1347076, 2019; further: nearly all actives have a fitted effect of over 60% in size
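KB-V1 MDR subline cells in DMEM (phenol-red free, 10% FBS) exposed to compounds in qHTS concentration series for 72 h at 37 degrees C. Viability read by CellTiter-Glo luminescence; concentration-effect curves fitted after normalization and correction.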
SW480 rereplic: A quantitative high throughput screen for small molecules that induce DNA re-replication in SW480 colon adenocarcinoma cells. SW480 DNA re-replication, Hoechst DNA content imaging, 48 h. 1.8% of 340,000 active. Potency, µM (doses to about 46.1 µM), usual class: activators; further: nearly all actives have a fitted effect of over 55% in size
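Hoechst fluorescence of nuclei (405 nm excitation, 500-530 nm emission) measured by plate-scanning imager after 48 hr compound exposure at 37 C; re-replication scored as increased number of nuclei with elevated intensity.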
KB-3-1 tox: qHTS assay for MDR1-selective chemotherapeutics: Primary screen using the parental adenocarcinoma cell KB-3-1 | KB-3-1 viability, CellTiter-Glo ATP luminescence, 72 h | Potency, µM (highest dose often 46.1 µM), actives largely listed as cytotoxic | 1.4% of 400,000 active | AID 1347075, 2019; further: nearly all actives have a fitted effect of over 60% in size
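72 h, 37 °C compound treatment of KB-3-1 parental cells; CellTiter-Glo added, 10 min, luminescence read. Data corrected against DMSO-only plates and normalized before curve fitting.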
Large screens that a line does not name were inactive. The call rests on the fitted dose curve; in most records, active means well fitted curve in the direction sought with a large enough effect; inconclusive means small, poorly fitted or top-dose-only effect, or another doubt; inactive means no such curve, though single readings can be large; an effect the other way counts as inactive or inconclusive.

Cc1cccc(Cn2cnc3ccccc32)c1	ELG1 repair inh inconclusive, KB-V1 MDR tox inconclusive
COC(=O)c1ccc(-c2nc3cc(Cl)c(N)cc3s2)cc1	ELG1 repair inh inconclusive, MCF10A rereplic 0.65µM, SW480 rereplic inconclusive
CCn1ncc(C2=NOC(C(=O)NCc3ccccc3)C2)c1C (configuration not stated)	ELG1 repair inh inconclusive, MCF10A rereplic 4.61µM, KB-V1 MDR tox inconclusive, SW480 rereplic 3.66µM, KB-3-1 tox 1.64µM
COc1ccc(CN2CCC2(C)C(=O)Nc2cnc3ccccc3c2)c2ccccc12 (configuration not stated)	none (no result: ELG1 repair inh, MCF10A rereplic, SW480 rereplic)
Cc1ccc(C)c(Nc2nc(-c3ccccc3)c3cc(Br)ccc3n2)c1	none (no result: ELG1 repair inh, MCF10A rereplic, SW480 rereplic)
COc1ccc(C(=O)/C=C/c2cn(CN3CCN(C)CC3)c3ccccc23)cc1	ELG1 repair inh inconclusive, MCF10A rereplic 8.2µM, SW480 rereplic 21µM, KB-3-1 tox inconclusive
CCOc1ccc2nc(S(=O)(=O)NC(=O)C3(C)CCN3C(=O)c3cc(C)n(C)n3)sc2c1 (configuration not stated)	none (no result: ELG1 repair inh, MCF10A rereplic, SW480 rereplic)
COc1ccc(Cl)cc1C(=O)NCC(c1ccco1)N1CCCC1 (configuration not stated)	KB-V1 MDR tox 9.2µM
COC(=O)c1ccccc1-c1ccc(/C=N/NC(N)=O)o1	KB-V1 MDR tox 5.2µM, KB-3-1 tox 15µM
CC1=NOC(=O)/C1=C\c1ccc(-c2ccc(Br)cc2C(=O)O)o1	KB-V1 MDR tox inconclusive
CCCCCCc1nc2ccccc2c(=O)n1NC(=O)c1c(O)c2c(n(CC(C)C)c1=O)CCCC2	KB-V1 MDR tox 18µM, KB-3-1 tox 21µM
CC(C)n1c(=S)[nH]c2scc(-c3cccs3)c2c1=O	ELG1 repair inh inconclusive, MCF10A rereplic 6.5µM
COc1ccccc1CNC(=O)c1ccc(N2CCCC2)c(NC(=O)NCc2ccccc2)c1	none (no result: ELG1 repair inh, MCF10A rereplic, SW480 rereplic)
COc1ccc(NC(=S)NCc2ccccc2Cl)c(OC)c1	ELG1 repair inh inconclusive, KB-V1 MDR tox inconclusive
Cc1cccc(NC(=O)c2ccc(OCC3CCCO3)cc2)c1C (configuration not stated)	ELG1 repair inh inconclusive, KB-V1 MDR tox 20.6µM
Cc1ccc(C(=O)N/C(=C\c2ccccc2)C(=O)NCc2ccncc2)cc1	ELG1 repair inh 1.8µM
Cc1cc(C)cc(C(=O)N2CC(=O)Nc3ccc(Br)cc3C2c2ccccc2)c1 (configuration not stated)	KB-V1 MDR tox 15µM, KB-3-1 tox inconclusive (no result: ELG1 repair inh, MCF10A rereplic, SW480 rereplic)
Nc1nonc1-c1nc2ccccc2n1Cc1cccc(Cl)c1	none (no result: ELG1 repair inh, MCF10A rereplic, SW480 rereplic)
COC(=O)CCCn1c(-c2ccc(C)cc2)c(C)n2c3c(=O)n(C)c(=O)n(C)c3nc12	KB-V1 MDR tox inconclusive (no result: ELG1 repair inh, MCF10A rereplic, SW480 rereplic)
Cc1ccc(C(=O)c2c(C)oc3c2C(=O)C(=O)c2ccccc2-3)cc1	ELG1 repair inh inconclusive, MCF10A rereplic 18µM, KB-V1 MDR tox 5.2µM, SW480 rereplic 13µM, KB-3-1 tox inconclusive
COc1ccccc1CCC(=O)Nc1ccc(OC)c(S(=O)(=O)N2CCCCC2)c1	ELG1 repair inh inconclusive
O=C(NC(Cc1ccc(O)cc1)C(=O)N=Nc1c(O)[nH]c2ccccc12)c1ccccc1 (configuration not stated)	none (no result: ELG1 repair inh)
CN(Cc1ccccc1)C(=O)c1ccc(NC(=O)Cc2cccc(NC(=O)C3CCN(C(=O)C4CCCC4)CC3)c2)cc1	ELG1 repair inh 10.3µM
CC1(C)Cc2c(cnn2-c2ccccc2)C(=O)/C1=N\NC(=O)c1ccncc1	none (no result: ELG1 repair inh)
Cc1ccc(-n2ncc3c(=O)n(Cc4cccnc4)cnc32)cc1	ELG1 repair inh inconclusive, KB-V1 MDR tox 12µM, KB-3-1 tox 18µM
CCCN(CCC)CC(O)Cn1cc(/C=C/C(=O)c2ccc(C)cc2)c2ccccc21 (configuration not stated)	none (no result: ELG1 repair inh, MCF10A rereplic, SW480 rereplic)
COc1cc(-c2cc3nc4ccccc4n3c(N)c2C#N)cc(OC)c1OC	ELG1 repair inh inconclusive, MCF10A rereplic inconclusive, KB-V1 MDR tox inconclusive, SW480 rereplic inconclusive
C=CCOc1c(Br)cc(C2C3=C(CCCC3=O)N(C)C3=C2C(=O)CCC3)cc1OCC	SW480 rereplic 23µM
Cn1c2ccccc2c(=O)c2ccc(Cl)cc21	KB-V1 MDR tox 13µM, KB-3-1 tox inconclusive (no result: ELG1 repair inh, MCF10A rereplic, SW480 rereplic)
CCCN(CC(=O)Nc1ccccc1C)C(=O)COc1c(C)cccc1C	none
Cc1ccc(-c2cc(-c3ccc(C)o3)nc(N)c2C#N)cc1	ELG1 repair inh inconclusive, MCF10A rereplic inconclusive, SW480 rereplic 23µM
Cc1ccc(-c2nc(CS(=O)CC(=O)NCc3ccco3)c(C)o2)cc1 (configuration not stated)	none
COc1ccccc1C(=O)Nc1ccc(N2CCCCC2)cc1	ELG1 repair inh inconclusive, KB-V1 MDR tox 20.6µM
CCOC(=O)C1(C)CCCN(C(=O)c2cc(OC)c(OC)c(OC)c2)C1 (configuration not stated)	none (no result: ELG1 repair inh, MCF10A rereplic, SW480 rereplic)
COc1cc(-c2nnc(Sc3ccc(C(F)(F)F)cc3[N+](=O)[O-])o2)cc(OC)c1OC	MCF10A rereplic 18µM, SW480 rereplic inconclusive
CCOP(=O)(OCC)c1nc(-c2cccc3ccccc23)oc1NCc1ccc(OC)cc1	ELG1 repair inh inconclusive, MCF10A rereplic inconclusive, SW480 rereplic 18.4µM
N#Cc1c(SC(C(=O)O)c2ccccc2)nc2c(c1-c1cccs1)CCCC2 (configuration not stated)	none
O=C(CC[C@H]1O[C@@H](n2cnc3c(NC(=O)c4ccccc4)ncnc32)[C@H](O)[C@@H]1O)NCc1ccc(OC(F)(F)F)cc1	none (no result: ELG1 repair inh, MCF10A rereplic, SW480 rereplic)
C#Cc1ccc([C@@H]2C=C(C(=O)N3CCN(Cc4ccc5c(c4)OCO5)CC3)O[C@H](OCCCCO)C2)cc1	ELG1 repair inh inconclusive, MCF10A rereplic inconclusive
C#CC(c1ccccc1)(c1ccccc1)n1ccnc1	KB-V1 MDR tox inconclusive (no result: ELG1 repair inh, MCF10A rereplic, SW480 rereplic)
O=C(CCOc1cccc(Br)c1)Nc1ccc(F)c(S(=O)(=O)N2CCOCC2)c1	ELG1 repair inh inconclusive, MCF10A rereplic inconclusive, KB-V1 MDR tox 23.1µM
CCOCCCNC(=O)c1ccc2c(c1)N=C(CC)c1cc(Br)ccc1S2	ELG1 repair inh inconclusive, MCF10A rereplic inconclusive, KB-V1 MDR tox 0.52µM, SW480 rereplic 1.8µM, KB-3-1 tox 1µM
COc1ccc2c(CC(=O)N(C)CC3COc4ccccc4O3)coc2c1 (configuration not stated)	ELG1 repair inh inconclusive, KB-V1 MDR tox 18µM
CCOC(=O)c1ccc(NC(=O)Nc2ccn(C)n2)cc1	KB-V1 MDR tox 16µM
CCn1ncc(C2=NOC(C(=O)NCc3ccc(OC)cc3)C2)c1C (configuration not stated)	MCF10A rereplic inconclusive, KB-V1 MDR tox inconclusive, SW480 rereplic inconclusive, KB-3-1 tox inconclusive
COC(=O)c1c(C)[nH]c(C(=O)C(C)OC(=O)C2CC2)c1C (configuration not stated)	KB-V1 MDR tox 11.6µM, KB-3-1 tox inconclusive
O=C(COc1ccccc1)Nc1c(C(=O)N2CCN(c3ccc(F)cc3)CC2)oc2ccccc12	none (no result: ELG1 repair inh, MCF10A rereplic, SW480 rereplic)
CC(C)CNC(=O)C(=O)Nc1c2c(nn1-c1ccccc1)CS(=O)(=O)C2	none (no result: ELG1 repair inh, MCF10A rereplic, SW480 rereplic)
COc1ccc2c(c1)c1c(c(=O)n(-c3cccc(C)c3)c(=O)n1Cc1cccc(Cl)c1)n2C	none (no result: ELG1 repair inh, MCF10A rereplic, SW480 rereplic)
O=C1C=CC2(O[C@H](c3ccccc3)[C@@H](c3ccccc3)O2)[C@H](Sc2ccccc2O)C1	MCF10A rereplic inconclusive, KB-V1 MDR tox inconclusive, SW480 rereplic inconclusive, KB-3-1 tox 3.3µM (no result: ELG1 repair inh)
